Laboratory results reported in PMC5540273 (PLoS ONE, 2017).

Legend:
Settings in all cases: concentration: 1 μM, replicates: in singlicate; n = 1
PIP5K1A = test system: PIP5K1A
PIP5K1C = test system: PIP5K1C
PIP5K2B = test system: PIP5K2B
PIP5K2C = test system: T1, PIP5K2C
T1 construct: gene PIP4K2C

PKAC-alpha = test system: T2, PKAC-alpha
T2 construct: gene PRKACA

PKAC-beta = test system: T3, PKAC-beta
T3 construct: gene PRKACB

PKMYT1 = test system: PKMYT1
PKN1 = test system: PKN1
PKN2 = test system: PKN2
PLK1 = test system: PLK1
PLK2 = test system: PLK2
PLK3 = test system: PLK3
PLK4 = test system: PLK4
PRKCD = test system: PRKCD
PRKCE = test system: PRKCE
PRKCH = test system: PRKCH
PRKCI = test system: PRKCI
PRKCQ = test system: PRKCQ
PRKD1 = test system: PRKD1
PRKD2 = test system: PRKD2
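Further: KINOMEscan kinase panel screen.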

Row | Compound | %Inh (PIP5K1A) [%] | %Inh (PIP5K1C) [%] | %Inh (PIP5K2B) [%] | %Inh (PIP5K2C) [%] | %Inh (PKAC-alpha) [%] | %Inh (PKAC-beta) [%] | %Inh (PKMYT1) [%] | %Inh (PKN1) [%] | %Inh (PKN2) [%] | %Inh (PLK1) [%] | %Inh (PLK2) [%] | %Inh (PLK3) [%] | %Inh (PLK4) [%] | %Inh (PRKCD) [%] | %Inh (PRKCE) [%] | %Inh (PRKCH) [%] | %Inh (PRKCI) [%] | %Inh (PRKCQ) [%] | %Inh (PRKD1) [%] | %Inh (PRKD2) [%]
1 | Cc1ccc(-c2ccc3occ(-c4ccc(S(C)=O)cc4)c3c2)nn1 (centres unmarked) | 0 | 42 | 17 | 58 | 0 | 0 | 11 | 0 | 9 | 0 | 0 | 0 | 2 | 1 | 0 | 0 | 0 | 13 | 30 | 9
2 | Cc1ccc(O)cc1Nc1ccnc2cc(-c3ccc(CN4CCCCC4)o3)ccc12 [GW557777] | 0 | 0 | 0 | 0 | 5 | 0 | 0 | 0 | 0 | 0 | 13 | 0 | 0 | 0 | 0 | 0 | 0 | 0 | 96.5 | 97.8
3 | CCn1cnc2c(NCc3ccccc3)ncnc21 [SKF-96418] | 21 | 22 | 0 | 0 | 0 | 0 | 0 | 0 | 0 | 14 | 25 | 34 | 1 | 3 | 29 | 0 | 0 | 0 | 0 | 0
4 | COc1cc(Nc2ccnc3cc(-c4ccncc4)ccc23)cc(OC)c1OC.Cl [GW494610] | 0 | 36 | 8 | 27 | 0 | 2 | 0 | 0 | 7 | 0 | 0 | 0 | 0 | 13 | 25 | 16 | 0 | 0 | 19 | 24
5 | O=C(Nc1n[nH]c2cc(-c3cccs3)ccc12)C1CC1 [SB-731284] | 21 | 96.7 | 15 | 35 | 0 | 0 | 0 | 5 | 0 | 64 | 9 | 28 | 29 | 17 | 11 | 0 | 0 | 0 | 0 | 0
6 | CN(c1ccc2c(c1)nc(NCc1ccccc1)n2C)c1ccnc(Nc2ccc(CS(C)(=O)=O)cc2)n1.Cl [GW811603] | 23 | 44 | 0 | 79 | 0 | 0 | 0 | 0 | 0 | 0 | 0 | 79 | 62 | 100 | 36 | 0 | 0 | 0 | 0 | 0
7 | COC(=O)Nc1nc2ccc(Oc3ccc(NC(=O)Nc4cc(C(F)(F)F)ccc4F)cc3)cc2[nH]1.Cl [GW654607] | 0 | 30 | 34 | 16 | 0 | 6 | 0 | 39 | 16 | 0 | 0 | 0 | 0 | 4 | 12 | 8 | 21 | 16 | 28 | 3
8 | Cc1ccccc1CC(=O)N1CCc2cc(-c3cn(C)c4ncnc(N)c34)ccc21 [GSK2603346] | 0 | 15 | 0 | 5 | 0 | 0 | 0 | 15 | 20 | 0 | 2 | 0 | 0 | 0 | 0 | 51 | 22 | 35 | 18 | 0
9 | Cc1cccc(Nc2nc(N[C@H]3CCCC[C@H]3N)ncc2C(N)=O)c1.Cl [GSK986310] | 0 | 63 | 9 | 12 | 19 | 29 | 16 | 34 | 9 | 1 | 0 | 0 | 16 | 53 | 56 | 43 | 28 | 53 | 50 | 56
10 | CC(C)(C)c1ccc(C(=O)Nc2cn3cc(-n4ccnc4)ccc3n2)cc1 | 2 | 4 | 0 | 95.3 | 37 | 0 | 0 | 10 | 0 | 0 | 24 | 10 | 0 | 7 | 15 | 0 | 10 | 23 | 0 | 12
11 | Cc1cccc(Nc2nc(NCCN)ncc2C(N)=O)c1 [GSK1292139] | 50 | 83 | 15 | 20 | 0 | 0 | 7 | 18 | 29 | 6 | 0 | 0 | 10 | 26 | 44 | 22 | 2 | 7 | 85 | 87
12 | CN(c1ccc(F)c(NC(=O)c2cccc(OC(C)(C)C#N)c2Cl)c1)c1ccc2nc(NC(=O)C3CC3)sc2n1 | 34 | 0 | 3 | 0 | 17 | 0 | 4 | 4 | 0 | 0 | 0 | 0 | 0 | 0 | 0 | 16 | 4 | 5 | 0 | 3
13 | COc1cccc(CC(=O)N2CCc3cc(-c4cn(C)c5ncnc(N)c45)ccc32)c1 [GSK2608899] | 0 | 10 | 34 | 0 | 4 | 12 | 10 | 19 | 0 | 9 | 0 | 0 | 4 | 17 | 1 | 10 | 31 | 0 | 18 | 1
14 | COc1ccc(NC(=O)c2ccoc2)cc1-c1ccc(C(=O)NCC2CC2)cc1 [GW810437] | 7 | 0 | 0 | 0 | 15 | 15 | 0 | 0 | 0 | 50 | 34 | 28 | 8 | 9 | 41 | 0 | 6 | 0 | 0 | 0
15 | Cl.Cl.NC(CNC(=O)c1cc(Br)c(-c2ccnc3[nH]ccc23)s1)c1ccccc1 (centres unmarked) [GSK1322949] | 74 | 85 | 86 | 57 | 98.4 | 97.2 | 16 | 14 | 33 | 15 | 74 | 48 | 41 | 76 | 93.1 | 92.6 | 36 | 74 | 0 | 24
16 | Cn1cc(-c2ccc3c(c2)CCN3C(=O)Cc2cc(F)cc(F)c2F)c2c(N)ncnc21 [GSK2634140] | 10 | 0 | 13 | 12 | 0 | 4 | 0 | 0 | 0 | 0 | 0 | 0 | 0 | 0 | 0 | 17 | 0 | 20 | 100 | 0
17 | CCn1c(-c2nonc2N)nc2c(-c3ccccc3)ncc(OCCCN)c21.O=C(O)C(F)(F)F.O=C(O)C(F)(F)F [GSK260205] | 35 | 87 | 10 | 29 | 97.6 | 97.7 | 0 | 84 | 0 | 0 | 0 | 0 | 0 | 97.9 | 97.3 | 95.6 | 69 | 93 | 91.2 | 93.6
18 | COC(=O)Nc1nc2cc(Oc3ccc(NC(=O)Nc4cccc(SC)c4)cc3)ccc2[nH]1.Cl [GW697999] | 56 | 62 | 20 | 40 | 0 | 4 | 0 | 0 | 0 | 0 | 0 | 0 | 0 | 1 | 11 | 4 | 0 | 0 | 3 | 10
19 | Nc1ncnc2scc(-c3ccc(NC(=O)Cc4cc(F)ccc4F)cc3)c12.O=C(O)C(F)(F)F [SB-731254-M] | 0 | 0 | 0 | 0 | 13 | 15 | 23 | 4 | 26 | 9 | 66 | 47 | 35 | 27 | 2 | 34 | 43 | 3 | 0 | 0
